SMILES strings stand for the structures. Inconclusive results are not listed. A call without a number means that no potency is given here. Active and inactive are the calls of the source. Calls follow the shape of the full dose curve.

The nature of this assay: p53 small molecule agonists, cell-based qHTS assay with rat liver microsomes: qHTS cell viability counter screen (AID 1963580). Also: nearly all actives have a fitted effect of over 45% in size. The settings on record: p53RE-bla HCT-116 + rat microsomes, ATP viability, 16 h; series mostly up to 66 µM. In outline:
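Counter screen for cytotoxicity under metabolic activation: rat liver microsomes and NADPH, 0.5 mg/mL final each, added with compounds to p53RE-bla HCT-116 cells; 16 h at 37 C, then ATP luminescence read.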
(In qHTS, concentration-response curves come from the screen itself.)
Turning to `CC(C)(Oc1ccc(C2CC2(Cl)Cl)cc1)C(=O)O` (stereo not given), the Potency result is “inactive”.

For the compound `OC[C@@H](O)[C@@H](O)[C@H](O)[C@@H](O)CO`, the Potency entry is “inactive”. For `OC(Cn1cncn1)(Cn1cncn1)c1ccc(F)cc1F`, the Potency entry was “inactive”.

Consider `OCCO`, for which the Potency entry was “inactive”.

Turning to `NS(=O)(=O)c1cc2c(cc1Cl)NCNS2(=O)=O`, the Potency result is “inactive”. As to `O=C(O)Cc1ccccc1Nc1c(Cl)cccc1Cl`, the Potency entry is “inactive”. Regarding `CC(C)(C#N)c1cc(Cn2cncn2)cc(C(C)(C)C#N)c1`, the Potency entry was “inactive”. Take `C[C@]12CC[C@@H]3c4ccc(O)cc4CC[C@H]3[C@@H]1C[C@@H](O)[C@@H]2O`: the Potency result was “inactive”. `CC[C@H](C)C(=O)O[C@H]1C[C@@H](C)C=C2C=C[C@H](C)[C@H](CC[C@@H]3C[C@@H](O)CC(=O)O3)[C@H]21`: the Potency entry is “inactive”.

For the compound `Cc1nnc(NS(=O)(=O)c2ccc(N)cc2)s1`, the Potency result is “inactive”.

`NC(=O)c1ccccc1O`: the Potency entry was “inactive”. The value for `CC(C)Cc1ccc(C(C)C(=O)O)cc1` (stereo not given) was “inactive”; that for `CC(C)(Oc1ccc(Cl)cc1)C(=O)O` was “inactive”. On to `COc1ccccc1OCC(O)CO` (stereo not given), for which the Potency result was “inactive”. As to `NC(=O)c1cccnc1`, the Potency entry was “inactive”. With `CC(=O)[C@@]1(O)CC[C@H]2[C@@H]3C[C@H](C)C4=CC(=O)C=C[C@]4(C)[C@@]3(F)[C@@H](O)C[C@@]21C`, the Potency result was “inactive”. The value for `CC(=O)Nc1nnc(S(N)(=O)=O)s1` was “inactive”. Turning to `NNCCc1ccccc1`, the Potency entry was “inactive”.

Consider `CCOC(N)=O`, for which the Potency result was “inactive”. As for `CCCCCCc1ccc(O)cc1O`, the Potency result is “inactive”.

Source of the values: PubChem BioAssay (Tox21).
